Experimental data taken from PubChem BioAssay (EPA / NIEHS).
Records with an inconclusive call do not appear. Calls of active or inactive are those of the source. The calls were made as follows, unless noted: active = hit-call score of the fitted dose curve at least 0.9, where 1 is the maximum; inactive = score below 0.9.

Key:
[1] = CCTE_Harrill_HTTr_Viability_MCF7: CCTE's 6-hour Cell Viability Assessment for the High-Throughput Transcriptomics (HTTr) Platform, in MCF-7 cells cultured in DMEM + 10% fetal bovine serum, Harrill Lab (AID 2284010)
How it was run: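 MCF-7 cells in DMEM + 10% FBS, 384-well, exposed 6 h to an eight-point dilution series. Membrane integrity scored by high-content imaging of propidium iodide exclusion; bidirectional fit versus DMSO.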

[2] = CCTE_Harrill_HTTr_Apoptosis_MCF7: CCTE's 6-hour Apoptosis Assessment for the High-Throughput Transcriptomics (HTTr) Platform, in MCF-7 cells cultured in DMEM + 10% fetal bovine serum, Harrill Lab (AID 2284011)
How it was run: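 MCF-7 cells in DMEM + 10% FBS exposed 6 h to chemicals over an eight-point dilution series. Caspase-3/7 activation imaged by high-content CellEvent Green staining; fitted bidirectionally versus DMSO.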

[3] = CCTE_Shafer_MEA_acute_spike_number: CCTE's Neural Acute Assay for Total Number of Spikes, Shafer Lab (AID 2284008)
How it was run: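 Rat primary cortical neurons on 48-well MEA plates, DIV 13 or 15, at 37 C. 40 min baseline then 40 min with compound (0.03-40 uM); spikes detected at 8x rms noise, expressed as percent change from baseline.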

[4] = CCTE_Shafer_MEA_acute_firing_rate_mean: CCTE's Neural Acute Assay for Mean Firing Rate, Shafer Lab (AID 2284009);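 also: analyzed for loss of signal so actives lower firing rate relative to DMSO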
How it was run: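 Percent change in well-mean firing rate was derived from extracellular spikes detected at 8x rms noise (300-5000 Hz band-pass) before and after a 40-min compound exposure. Cultures were primary rat cortical neurons, tested at 0.03-40 uM.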

[5] = CCTE_Shafer_MEA_acute_burst_number: CCTE's Neural Acute Assay for Single-Electrode Bursts, Shafer Lab (AID 2284013)
How it was run: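 Spontaneous network activity of primary rat cortical neurons was recorded extracellularly on microelectrode arrays at 37 C, with 40-min periods before and during exposure to 0.03-40 uM compound on DIV 13 or 15.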

[6] = CCTE_Shafer_MEA_acute_burst_duration_mean: CCTE's Neural Acute Assay for Mean Burst Duration, Shafer Lab (AID 2284014);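 also: hits are decreases in mean burst duration relative to DMSO controls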
How it was run: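 Read-out is the per-well percent change in mean burst duration (first to last spike within a single-electrode burst) between 40-min recordings before and after compound. Cultures were primary rat cortical neurons on MEAs, dosed at 0.03-40 uM on DIV 13 or 15.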

[7] = CCTE_Shafer_MEA_acute_per_burst_spike_number_mean: CCTE's Neural Acute Assay for Average Number of Spikes Per Burst, Shafer Lab (AID 2284015);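 also: hits are decreases in mean spikes per burst versus baseline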
How it was run: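 Percent change in mean spikes per single-electrode burst is compared between a 40 min baseline and a 40 min recording with compound (0.03-40 uM). Cultures were rat cortical neurons on MEA plates at DIV 13 or 15, recorded at 37 C, with DMSO as the negative control.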

[8] = CCTE_Shafer_MEA_acute_interburst_interval_mean: CCTE's Neural Acute Assay for Mean Interburst Interval, Shafer Lab (AID 2284016);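 also: percent change of mean interburst interval versus each well's own pre-dose baseline; curves fitted for decrease in interburst interval relative to DMSO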
How it was run: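 Percent change in mean single-electrode interburst interval was calculated per well from 40 min recordings before and after compound (0.03-40 uM). Recordings were made at 37 C on rat cortical cultures at DIV 13 or 15, with spikes detected at 8x rms threshold.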

[9] = CCTE_Shafer_MEA_acute_burst_percentage_mean: CCTE's Neural Acute Assay for Percentage of Spikes in a Burst, Shafer Lab (AID 2284017);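 as to AC50: curve fitted for loss of signal so potency reflects decreased burst percentage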
How it was run: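 Well-level mean burst percentage from a 40-min recording after compound (0.03-40 uM) expressed as percent change from a 40-min baseline at 37C. Cultures: primary rat cortical neurons on MEA, dosed on DIV 13 or 15; fitted downward relative to DMSO.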

[10] = CCTE_Shafer_MEA_acute_burst_percentage_std: CCTE's Neural Acute Assay for Standard Deviation of Burst Percentage, Shafer Lab (AID 2284018);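 also: fitted in the negative direction so actives lower burst percentage SD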
How it was run: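 Value is percent change from baseline in the across-electrode SD of spikes-in-bursts percentage, wells with >/= 10 active electrodes. Acute 40-min exposure to 0.03-40 uM on DIV 13 or 15 rat cortical cultures, recorded at 37 C after 40-min baseline.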

[11] = CCTE_Harrill_HTTr_CellCount_MCF7: CCTE's Cell Proliferation Assessment for the High-Throughput Transcriptomics (HTTr) Platform, Harrill Lab (AID 2284012; active = hit-call score of the fitted dose curve at least 0.9, where 1 is the maximum;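 also: cells exposed to compound for six hours; intended direction is loss of nuclei count meaning fewer cells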)
How it was run: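 MCF7 cells exposed 6 hours to an eight-point dilution series; Hoechst-stained nuclei counted by high-content imaging. Bidirectional curve fitting against DMSO baseline.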

[12] = CCTE_Simmons_MITO_basal_resp_rate: CCTE's HepG2 Seahorse XF Respirometric Screening Assay at Basal Respiratory State, Simmons Lab (AID 2284001); details: actives raise or lower the signal
How it was run: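 HepG2 respirometry; 7-pt titration 125 nM–100 uM final; kinetic OCR at 6 min intervals for 72 min; n=3 biological, technical singles; DMSO baseline, gain or loss fit; fenpyroximate (decrease) and 2,4-DNP (increase) controls.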

[13] = CCTE_Simmons_MITO_inhib_resp_rate: CCTE's HepG2 Seahorse XF Respirometric Screening Assay at Inhibited Respiratory State [full ETC block], Simmons Lab (AID 2284006); details: actives raise or lower the signal
How it was run: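 HepG2 oxygen consumption was measured by Seahorse XF after compound, FCCP, then rotenone/antimycin A injections. Seven concentrations from 125 nM to 100 uM (final) were tested, with 6-min kinetic reads over 72 minutes. Inhibited-state OCR was fitted bidirectionally against DMSO.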

[14] = CCTE_Simmons_MITO_viability: CellTiter-Glo Viability Assessment for CCTE's HepG2 Seahorse XF Respirometric Screening Assay [post-hoc], Simmons Lab (AID 2284007; active = hit-call score of the fitted dose curve at least 0.9, where 1 is the maximum;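 as to AC50: cells exposed to chemical for 90 min before the ATP read; actives lower ATP signal relative to DMSO baseline meaning reduced viability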)
How it was run: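 HepG2 cells exposed 90 min to 7 concentrations from 125 nM to 100 uM final, then ATP measured by luciferase luminescence. Three biological replicates per concentration; DMSO vehicle; dichlone control at 10 nM–100 uM.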

SMILES	outcome [1]	outcome [2]	outcome [3]	outcome [4]	outcome [5]	outcome [6]	outcome [7]	outcome [8]	outcome [9]	outcome [10]	outcome [11]	AC50 [9]	AC50 [12]	AC50 [13]	AC50 [14]	outcome [13]	outcome [14]
CCCCCCCCCCCCCCCC	inactive	inactive															
CCCCCCCCCCCCCCCCCC(=O)O	inactive	inactive	inactive	inactive	inactive	inactive	inactive	inactive	inactive	inactive							
Nc1ccc2c(c1)C(=O)c1ccccc1C2=O	inactive	inactive	inactive	inactive	inactive	inactive	inactive	inactive	inactive	inactive							
Cc1ccc(C(C)C)c(O)c1	inactive	inactive	inactive	inactive	inactive	inactive	inactive	inactive		inactive	inactive	20 µM (active)					
Nc1ccccc1N	inactive	inactive	inactive	inactive	inactive	inactive	inactive	inactive	inactive	inactive	inactive						
CCCCCCCCCCO	inactive	inactive	inactive	inactive	inactive	inactive	inactive	inactive		inactive	inactive	10.3 µM (active)					
O=C(O)CCCCC(=O)O	inactive	inactive	inactive	inactive	inactive	inactive	inactive	inactive	inactive	inactive	inactive						
C=CCc1ccc(O)c(OC)c1	inactive	inactive	inactive	inactive	inactive	inactive	inactive	inactive	inactive	inactive	inactive						
COc1cc(S(=O)(=O)O)c(C)cc1N=Nc1c(O)ccc2cc(S(=O)(=O)O)ccc12	inactive	inactive									inactive		38.7 µM (active)	23.8 µM (active)	50 µM (active)		
CC(=O)C(C)=CC1C(C)=CCCC1(C)C (stereo not given)	inactive	inactive	inactive	inactive	inactive	inactive	inactive	inactive		inactive		20 µM (active)					
Cc1ccc2ncccc2c1	inactive	inactive	inactive	inactive	inactive	inactive	inactive	inactive	inactive	inactive							
Cc1oc(-c2ccccc2)nc1CCOc1cccc2c1ccn2CCC(=O)O	inactive	inactive											3.11 µM (active)			inactive	inactive
Clc1cc(Cl)c(Cl)cc1Cl	inactive	inactive	inactive	inactive	inactive	inactive	inactive	inactive	inactive	inactive	inactive						
NS(=O)(=O)c1cc2c(cc1Cl)NCNS2(=O)=O	inactive	inactive	inactive	inactive	inactive	inactive	inactive	inactive	inactive	inactive	inactive						
